Records with an inconclusive call do not appear. Where a call stands in place of a potency, no number is given. The source made the active and inactive calls. Calls come from the whole dose curve; as a rule, active = well fitted inhibition curve with a large enough effect; inconclusive = small, poorly fitted or top-dose-only effect; inactive = flat fitted curve, though single readings scatter.
target: Calcium and integrin-binding protein 1 (Homo sapiens) (UniProt Q99828); assay: Primary qHTS for Identification of Calcium Integrin Binding Protein 1 (CIB1) Competitor (AID 1508620); settings: CIB1-GST / FITC-alphaIIb peptide fluorescence polarization; series mostly up to 57.7 µM;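 note: GST tagged CIB1 binding a fluorescein labelled alphaIIb integrin peptide tracer; top concentration of the series differs between compounds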
Excerpt: Assay Provider: Ulhas P. Naik, PhD Sidney Kimmel Medical College Thomas Jefferson University, Philadelphia, PA Primary function of platelets is to maintain hemostasis. At the site of vascular injury, platelets adhere to adhesive proteins such as collagen and von Willebrand factor. Adherent platelets are activated and generate soluble platelet agonists such as thrombin, ADP and thromboxane A2. Following exposure of circulating platelets to these agonists, results in platelet shape change, granule secretion and activation of platelet integrin alphaIIb-beta3. Ligand binding to activated integrin alphaIIb-beta3 triggers outside-in signaling, leading to platelet aggregation, stabilization of platelet plug, and clot retraction. Upon atherosclerotic plaque rupture also causes platelet plug formation, which underlies a number of cardiovascular diseases such as myocardial infraction and stroke. A number of anti-platelet drugs such as aspirin, clopidogrel, prasugrel, vorapaxar, and eptifibatide are currently available to prevent the thrombotic complications. However, these anti-platelet agents have several limitations including inherent variability in individual responses, developing resistance, and serious bleeding side effects. For these reasons they are not suitable for long-term protection. Based on the experiences with current anti-platelet drugs, it appears that the most useful therapeutic approach is to intersect the secondary responses such as integrin outside-in signaling or recruitment of platelets by TxA2 and secreted ADP. Compounds, which can largely preserve the primary hemostatic function of platelets but inhibit secondary response will be most desired therapeutic agents for treatment of cardiovascular disease. CIB1 is a calcium integrin binding protein, which specifically interact with the alphaIIb subunit of integrin alphaIIb-beta3. Binding of CIB1 to alphaIIb regulates the outside-in signaling in platelets, which is needed for thrombus stabilization and thrombus growth. […] Therefore, we propose that discovery of a small molecule that can prevent the association of CIB1 and alphaIIb-beta3 will be a potential anti-platelet agent that can block the thrombus formation without undue effect on hemostasis. Reference: [1] Naik MU, Nigam A, Manrai P, et al. CIB1 deficiency results in impaired thrombosis: the potential role of CIB1 in outside-in signaling through integrin alpha IIb beta 3. J Thromb Haemost.
PROTOCOL TABLES SEQUENCE No. (1, 2, 3, etc.); […] (e.g., Cells, Incubation, Reagent, etc.); VALUE and DESCRIPTION. 1; Reagent; 3 uL; Protein or buffer (4/3x) 2; Compound; 46 nL; Control inhibitor / compound library 3; Time; 15 min; Room temperature incubation 4; Reagent; 1 uL; Fluorescent labeled peptide (4x) 5; Time; 1000 rpm; Centrifuge 6; Time; 15 min; Room temperature incubation 7; Detection; Ex 480/ Em 540; ViewLux Fluorescence Read NOTES (numbers refer to sequence above) 1; Protein Mixture: C1B1-GST (final concentrations of 1 uM). […] 3; Room temperature incubation. 4; Fluorescent Labeled Peptide: FITC-aIIb (final concentration of 100 nM). Sequence of alphaIIb peptide: Acetyl-[…]-FITC (purity is 95.83%). 5; Centrifuge 1000 rpm (164 g) for 15 seconds. 6; Room temperature incubation. 7; ViewLux Fluorescent Polization Read: excitation = 480(20) / emission = 540(25) S and P; FITC Dichroic mirror.

Chain of Calcium and integrin-binding protein 1 (Homo sapiens) (Q99828 whole entry, looked up): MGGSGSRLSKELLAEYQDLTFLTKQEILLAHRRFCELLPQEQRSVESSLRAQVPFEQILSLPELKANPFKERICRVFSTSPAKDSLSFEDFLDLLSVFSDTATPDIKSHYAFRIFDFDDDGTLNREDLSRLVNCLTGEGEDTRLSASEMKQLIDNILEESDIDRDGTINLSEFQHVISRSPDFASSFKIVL

SMILES	Potency
CCCOc1ccn2c(C(C)=O)cc(-c3ccccc3S(C)(=O)=O)c2c1	inactive
NCCCC[C@H](NC(=O)[C@@H]1Cc2ccccc2CN1C(=O)CCC(=O)c1ccccc1)C(=O)NCC(c1ccccc1)c1ccccc1	inactive
NS(=O)(=O)NCCNc1nonc1C(=Nc1ccc(F)c(Br)c1)NO	inactive
CC(=O)OC[C@]12[C@H](OC(C)=O)C(=O)[C@@H]3[C@@H](OC(C)=O)[C@@]14O[C@@]3(C)COC(=O)c1cccnc1[C@@H](C)[C@H](C)C(=O)O[C@@H]([C@H](OC(C)=O)[C@@H]2OC(C)=O)[C@]4(C)O	inactive
COc1cccc(-c2ccc([C@@H](Oc3cc(-c4ccc(C[C@H](N)C(=O)O)cc4)nc(N)n3)C(F)(F)F)cc2)c1	inactive
O=S(=O)(NC1CCNCC1)c1cc(S(=O)(=O)c2ccccc2)ccc1C(F)(F)F	inactive
CCOc1ccc(-c2ccc(Cn3c(CC(C)(C)C(=O)O)c(SC(C)(C)C)c4cc(OCc5ccc(C)cn5)ccc43)cc2)cn1	inactive
CC1(C)CCC[C@@]2(C)[C@H]1[C@H](O)C=C1COC(=O)[C@@]12O	inactive
COc1c2c(c(C)c3c1C(=O)OC3)O[C@@]1(C)C[C@@H](O)[C@]34O[C@](OC)(CC[C@]3(C)[C@H]1C2)OC4(C)C	inactive
C/C(=C\CO)CC/C=C(\C)C(=O)O[C@H]1[C@H](OC2OC=C(C(=O)O)C3CCC(C)(O)C23)O[C@H](CO)[C@@H](O)[C@@H]1O (stereo not given in full)	inactive
CC1(C)CCC(C)(C)c2cc([C@@H](O)C(=O)Nc3ccc(C(=O)O)cc3F)ccc21	inactive
CC(=O)C1CCC2(C)C3=C(CCC12C)C1(C)CCC(=O)C(C)(C)C1CC3 (stereo not given)	inactive
CC1CCC(=O)CC(O)C(O)CC(=O)O1 (stereo not given)	inactive
C[C@@H]1O[C@@H](O[C@H]2[C@H](OC(=O)C34CCC(C)(C)CC3C3=CCC5C6(C)CC(O)C(O[C@@H]7O[C@H](CO)[C@@H](O)[C@H](O)[C@H]7O)C(C)(C(=O)O)C6CCC5(C)C3(CO)CC4)O[C@H](C)[C@H](O)[C@@H]2O)[C@H](O)[C@H](O)[C@H]1O[C@@H]1OC[C@@H](O)[C@H](O)[C@H]1O (stereo not given in full)	inactive
CC(C)(O)/C=C1/C(=O)C(C)(C)C(=O)C(C)(C)C1(O)O[C@@H]1O[C@H](COC(=O)c2cc(O)c(O)c(O)c2)[C@@H](O)[C@H](O)[C@H]1O (stereo not given in full)	inactive
Nc1nc(CC(=O)Nc2ccc(CCNCC(O)c3ccccc3)cc2)cs1 (stereo not given)	inactive
CC(=O)[C@@H]1CC[C@]2(C(=O)O)CC[C@]3(C)C(CCC4[C@@]5(C)CC[C@H](O)C(C)(C)C5CC[C@]43C)C12 (stereo not given in full)	inactive
CC(C)CC(=O)OC[C@H]1O[C@@](COC(=O)CC(C)C)(O[C@H]2O[C@H](CO)[C@@H](O)[C@H](O)[C@H]2OC(=O)CC(C)C)[C@@H](OC(=O)CC(C)C)[C@@H]1O	inactive
CC(=O)O[C@@]1(C)C[C@@H](O)[C@]2(O)C=CO[C@@H](O[C@@H]3O[C@H](CO)[C@@H](O)[C@H](O)[C@H]3O)[C@@H]21	inactive
CCS(=O)(=O)N1CCC([C@@H](C)n2c(C)c(C(=O)NCc3c(OC)cc(C)[nH]c3=O)c3ccccc32)CC1	inactive

SMILES	Potency
Cc1cccc(-c2[nH]c(CNc3ccccc3F)nc2-c2ccc3ncnn3c2)n1	inactive
CC(C)[C@@H](C)/C=C/[C@@H](C)[C@H]1CC[C@H]2C3=CC=C4C[C@@H](O)CC[C@]4(C)[C@H]3CC[C@]12C	inactive
CC1=C(C)C(=O)OC(C(C)(O)C2CCC3C4CC=C5CC(OC6OC(COC7OC(CO)C(O)C(O)C7O)C(O)C(O)C6O)CC(O)C5(C)C4CCC32C)C1 (stereo not given)	inactive
C[C@@H]1CCC2C(C)(C)[C@H](O)CC[C@]2(C)[C@@]12Cc1c(O)cc3c(c1O2)CN(CCO)C3=O (stereo not given in full)	inactive
O=C(COc1ccc(Cl)cc1)NC1CCC(NC(=O)COc2ccc(Cl)cc2)CC1 (stereo not given)	inactive
O=C(O[C@H]1[C@@H]2C=CO[C@@H](O[C@@H]3O[C@H](CO)[C@@H](O)[C@H](O)[C@H]3O)[C@@H]2[C@@]2(CO)O[C@@H]12)c1ccc(O)c(O)c1	inactive
CCCC(N[C@@H](C)C(=O)N1[C@H](C(=O)O)C[C@@H]2CCCC[C@@H]21)C(=O)OCC (stereo not given in full)	inactive
COC(=O)C1=CO[C@@H](O[C@@H]2O[C@H](COC(=O)/C=C/c3cc(OC)c(O)c(OC)c3)[C@@H](O)[C@H](O)[C@H]2O)[C@@H]2C(CO)=CC[C@H]12	inactive
CCOC(=O)c1ccc(N(C)c2csc(-c3ccccc3)n2)cc1	inactive
COc1ccc(C(=O)O[C@H]2CC(C)=CC[C@@]3(C)[C@@H](OC(C)=O)C[C@@](O)(C(C)C)[C@H]23)cc1	inactive
OC[C@H]1O[C@@H](OCCc2ccc(O)cc2)[C@H](O)[C@@H](O)[C@@H]1O	inactive
CCC(=O)N[C@@H]1Cc2ccccc2[C@H](c2ccccc2)C1	inactive
C=C1CCC2C(C)(C)CC(=O)CC2(C)C1CCC(C)CCOC(C)=O (stereo not given)	inactive
C=C1C[C@]23C[C@H]1CC[C@H]2[C@]1(C)CCC[C@@]2(CO)C(=O)O[C@H]([C@H]21)[C@@H]3O	inactive
CNC(=O)c1ccc2cc([C@@]3(O)CCn4cncc43)ccc2c1	inactive
C=C[C@@]1(C)CC(=O)C2[C@](C)(O1)[C@@H](OC(C)=O)[C@@H](O)[C@H]1C(C)(C)CCC[C@]21C (stereo not given in full)	inactive
C=C1CCC2C(C)(COC3OC(COC(=O)CC(=O)O)C(O)C(O)C3O)CCCC2(C)C1CCC1=CCOC1=O (stereo not given)	inactive
COc1ccccc1-n1c(SCC(=O)Nc2nc3ccc(C)cc3s2)nc2c(c1=O)SCC2	inactive
CCC(NC(=O)CC(NC(=O)C(CO)NC(=O)C(CC)NC(=O)c1ccc[nH]1)c1ccccc1)C(=O)O (stereo not given)	inactive
C=C1C[C@]23C[C@H]1CC[C@H]2[C@@]12C=C[C@H](O)[C@@](C)(C(=O)O1)[C@H]2[C@@H]3C(=O)O	inactive
